Values without a mark were called inactive. Inconclusive results are not listed. Entries that show only a call come without a potency. Active and inactive are the calls of the source. Unless noted, calls come from the whole dose curve; as a rule, active = well fitted curve in the direction sought with a large enough effect in the repeat runs; inconclusive = weak or mixed curves; inactive = no such curve, though single readings can be large; an effect the other way counts as inactive or inconclusive.
Columns and labels:
[1] = molecular target: Progesterone receptor (Homo sapiens) (UniProt P06401); assay: qHTS assay to identify small molecule agonists of the progesterone receptor (PR) signaling pathway (AID 1346784; calls by dose curve; note: nearly all actives have a fitted effect of over 30% in size)
Progesterone receptor (Homo sapiens), sequence (P06401 whole entry, looked up): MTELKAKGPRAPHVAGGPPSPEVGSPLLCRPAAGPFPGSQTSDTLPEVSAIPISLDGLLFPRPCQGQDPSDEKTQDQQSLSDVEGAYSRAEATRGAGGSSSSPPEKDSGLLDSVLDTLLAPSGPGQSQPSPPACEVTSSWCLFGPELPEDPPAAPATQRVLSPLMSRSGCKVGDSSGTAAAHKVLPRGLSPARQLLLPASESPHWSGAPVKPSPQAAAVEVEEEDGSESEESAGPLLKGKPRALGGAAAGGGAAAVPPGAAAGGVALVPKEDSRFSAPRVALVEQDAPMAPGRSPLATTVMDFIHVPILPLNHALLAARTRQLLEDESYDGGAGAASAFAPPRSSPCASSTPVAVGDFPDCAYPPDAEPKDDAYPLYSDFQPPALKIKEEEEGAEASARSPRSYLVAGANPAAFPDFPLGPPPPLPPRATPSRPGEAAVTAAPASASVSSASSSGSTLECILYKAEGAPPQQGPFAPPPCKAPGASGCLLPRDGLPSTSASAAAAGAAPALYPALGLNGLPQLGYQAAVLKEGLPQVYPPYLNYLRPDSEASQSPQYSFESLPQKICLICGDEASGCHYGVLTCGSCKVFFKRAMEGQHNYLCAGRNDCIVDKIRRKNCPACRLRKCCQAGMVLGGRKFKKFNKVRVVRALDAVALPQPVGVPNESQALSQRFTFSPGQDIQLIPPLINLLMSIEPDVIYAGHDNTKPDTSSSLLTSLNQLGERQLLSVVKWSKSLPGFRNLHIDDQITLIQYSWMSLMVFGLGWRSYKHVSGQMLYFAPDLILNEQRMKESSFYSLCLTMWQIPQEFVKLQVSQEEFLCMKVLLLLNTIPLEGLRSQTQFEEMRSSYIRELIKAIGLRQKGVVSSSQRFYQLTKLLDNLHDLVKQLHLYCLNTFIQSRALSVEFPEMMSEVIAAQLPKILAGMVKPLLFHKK
Method in brief: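 PR-UAS-bla HEK 293T cells carrying a UAS-driven beta-lactamase reporter were seeded in medium with 2% charcoal-stripped FBS, preincubated 6 hr at 37C, then exposed to compounds in DMSO for 16 hr; agonism was read by LiveBLAzer B/G FRET fluorescence.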

[2] = molecular target: Progesterone receptor (Homo sapiens) (UniProt P06401); assay: qHTS assay to identify small molecule antagonists of the progesterone receptor (PR) signaling pathway (AID 1346795; active = well fitted inhibition curve with a large enough effect in the signal ratio in the repeat runs, not every such curve was filed as active; the % refers to the signal ratio)
Method in brief: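 PR-UAS-bla HEK293T cells carrying a UAS-driven beta-lactamase reporter were plated in medium with 2% charcoal-stripped FBS and rested 6 hr at 37C. Compounds were added with 1 nM R5020 (final) for 16 hr, then FRET substrate loaded 2 hr at room temperature.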

[3] = qHTS assay to identify small molecule antagonists of the progesterone receptor (PR) signaling pathway - cell viability counter screen (AID 1346798); note: nearly all actives have a fitted effect of over 50% in size; note: potency is the fitted concentration of half-maximal effect
Method in brief: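 PR-UAS-bla HEK293T cells in medium with 2% charcoal-stripped FBS were treated with compounds plus R5020 for 16 hr at 37C. Cell viability was then read by CellTiter-Glo luminescence after 30 min at room temperature in the same wells.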

[4] = qHTS assay to identify small molecule agonists of the progesterone receptor (PR) signaling pathway - cell viability counter screen (AID 1346799; calls by dose curve; note: nearly all actives have a fitted effect of over 45% in size)
Method in brief: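 PR-UAS-bla HEK293T cells, 3,000 per well in medium with 2% charcoal-stripped FBS, were preincubated 6 hr at 37C, then exposed to compounds for 16 hr; viability was read as CellTiter-Glo luminescence after 30 min at room temperature.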

[5] = qHTS assay to identify small molecule agonists of the TGF-beta/Smad signaling pathway - cell viability counter screen (AID 1346829); note: top concentration of the series differs between compounds; nearly all actives have a fitted effect of over 45% in size
Method in brief: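 SBE-bla HEK 293T cells plated overnight, compound exposure 5 hr at 37 C. Viability read in the same wells by CellTiter-Glo luminescence after 30 min at room temperature, following the beta-lactamase read.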

[6] = qHTS assay to identify small molecule agonists of the TGF-beta/Smad signaling pathway (AID 1346859; active = well fitted activation curve with a large enough effect in the signal ratio in the repeat runs, not every such curve was filed as active; the % refers to the signal ratio; note: series mostly up to about 77 µM)
Method in brief: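 HEK 293T cells stably carrying a beta-lactamase reporter driven by the Smad binding element were seeded overnight, exposed to DMSO-dissolved compounds for 5 hr at 37 C, 5% CO2, then loaded with FRET substrate for 2 hr at room temperature.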

[7] = Human pregnane X receptor (PXR) small molecule agonists, qHTS cell viability counter screen (AID 1346977); note: nearly all actives have a fitted effect of over 50% in size; note: potency is the fitted concentration of half-maximal effect
Method in brief: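 PXR-Luc HepG2 cells in medium with 5% charcoal-stripped FBS were pre-incubated 5hr, then exposed to compounds for 24hr at 37C. Viability was read in the same wells by CellTiter-Fluor fluorescence, reagent added after 23hr with a 1hr incubation.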

[8] = Caspase-3/7 induction in HepG2 cells by small molecules, qHTS assay (AID 1346978); note: nearly all actives have a fitted effect of over 15% in size
Method in brief: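 Wild-type HepG2 cells (2,000/well) were settled 5 h at 37 C, 5% CO2, then exposed to compounds in DMSO for 17 h. Caspase-3/7 activity was read by luminescence 30 min after adding Caspase-Glo 3/7 reagent at room temperature.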

[9] = Caspase-3/7 induction in CHO-K1 cells by small molecules, qHTS cell viability counter screen (AID 1346979); note: nearly all actives have a fitted effect of over 35% in size
Method in brief: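 Wild-type CHO-K1 cells were seeded at 1,500 per well, rested 5hr at 37 C, then exposed to compounds in DMSO. After 16hr, CellTiter-Fluor reagent was added and fluorescence read 1hr later as the viability measure.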

[10] = Caspase-3/7 induction in CHO-K1 cells by small molecules, qHTS assay (AID 1346980); note: nearly all actives have a fitted effect of over 15% in size
Method in brief: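 Wild-type cells were seeded at 1,500 per well and settled 5 hr at 37 C, 5% CO2, then exposed to DMSO-dissolved compounds for 17 hr. Caspase-Glo 3/7 reagent was added, and luminescence was read after 30min at room temperature.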

[11] = Caspase-3/7 induction in HepG2 cells by small molecules, qHTS cell viability counter screen (AID 1346981); note: series mostly up to about 92 µM; nearly all actives have a fitted effect of over 30% in size
Method in brief: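 Viability determined by CellTiter-Fluor fluorescence in HepG2 wells also used for the luminescent Caspase-Glo 3/7 read. Compounds were present for 16 hr at 37 C, 5% CO2 before reagent addition.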

[12] = molecular target: Nuclear receptor subfamily 1 group I member 2 (Homo sapiens) (UniProt O75469); assay: Human pregnane X receptor (PXR) small molecule agonists, qHTS assay (AID 1346982); note: nearly all actives have a fitted effect of over 35% in size
Nuclear receptor subfamily 1 group I member 2 (Homo sapiens), sequence (O75469 whole entry, looked up): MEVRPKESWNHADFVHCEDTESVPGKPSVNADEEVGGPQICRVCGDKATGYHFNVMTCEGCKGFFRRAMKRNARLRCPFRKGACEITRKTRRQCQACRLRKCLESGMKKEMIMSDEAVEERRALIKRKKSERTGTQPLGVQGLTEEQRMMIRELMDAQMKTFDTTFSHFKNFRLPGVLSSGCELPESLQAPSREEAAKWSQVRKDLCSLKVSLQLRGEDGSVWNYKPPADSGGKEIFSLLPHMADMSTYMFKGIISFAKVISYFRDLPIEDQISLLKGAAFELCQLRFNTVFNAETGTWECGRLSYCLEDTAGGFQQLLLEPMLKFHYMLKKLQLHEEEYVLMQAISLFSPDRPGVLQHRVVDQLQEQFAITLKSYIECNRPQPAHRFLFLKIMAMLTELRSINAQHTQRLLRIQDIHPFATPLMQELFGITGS
Method in brief: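 Compound-induced hPXR transactivation of a CYP3A4 luciferase reporter was scored in HepG2 PXR-Luc cells over 24 hr at 37 C, 5% CO2, by luminescence.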

[13] = molecular target: Acetylcholinesterase (Homo sapiens) (UniProt P22303); assay: Acetylcholinesterase (AChE) small molecule antagonists: colormetric cell-based qHTS assay (AID 1347395; calls by dose curve; note: nearly all actives have a fitted effect of over 30% in size)
Acetylcholinesterase (Homo sapiens), sequence (P22303 whole entry, looked up): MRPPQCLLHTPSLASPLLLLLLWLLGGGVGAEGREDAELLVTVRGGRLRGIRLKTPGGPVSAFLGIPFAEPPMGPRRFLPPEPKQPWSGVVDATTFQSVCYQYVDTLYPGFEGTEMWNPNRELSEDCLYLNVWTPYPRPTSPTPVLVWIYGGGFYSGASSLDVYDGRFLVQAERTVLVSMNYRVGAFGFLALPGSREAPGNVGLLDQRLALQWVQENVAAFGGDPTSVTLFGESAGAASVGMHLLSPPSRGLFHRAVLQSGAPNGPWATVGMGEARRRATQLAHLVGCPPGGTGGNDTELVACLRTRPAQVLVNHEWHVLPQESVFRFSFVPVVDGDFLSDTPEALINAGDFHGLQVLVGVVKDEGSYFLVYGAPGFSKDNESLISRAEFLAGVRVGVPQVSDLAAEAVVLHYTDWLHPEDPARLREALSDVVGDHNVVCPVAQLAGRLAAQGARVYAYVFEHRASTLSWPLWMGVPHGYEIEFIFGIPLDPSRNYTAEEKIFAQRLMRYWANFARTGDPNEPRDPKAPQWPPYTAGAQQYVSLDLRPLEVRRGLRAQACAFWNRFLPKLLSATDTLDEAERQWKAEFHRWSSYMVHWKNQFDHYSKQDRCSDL
Method in brief: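 SH-SY5Y cells, plated overnight at 37 C, were exposed to compounds for 30 min at 37 C and 5% CO2. Acetylthiocholine plus DTNB was then added, and thiocholine from endogenous AChE was quantified colorimetrically after 90 min at 37 C.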

[14] = qHTS assay to identify small molecule antagonists of the TGF-beta/Smad signaling pathway - cell viability counter screen (AID 1346824); note: nearly all actives have a fitted effect of over 50% in size
Method in brief: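 SBE-bla HEK 293T cells were plated overnight at 37 C, then given compounds in DMSO plus TGF-beta1 (added as 0.25 ng/mL solution) for 5 hr. After the bla read, CellTiter-Glo was added to the same wells and luminescence read after 30 min at room temperature.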

[15] = molecular target: Thyrotropin-releasing hormone receptor (Homo sapiens) (UniProt P34981); assay: qHTS assay to identify small molecule antagonists of the thyrotropin-releasing hormone receptor (TRHR) signaling pathway (AID 1346877; active = well fitted inhibition curve with a large enough effect in the repeat runs, not every such curve was filed as active; note: series mostly up to about 51 µM)
Thyrotropin-releasing hormone receptor (Homo sapiens), sequence (P34981 whole entry, looked up): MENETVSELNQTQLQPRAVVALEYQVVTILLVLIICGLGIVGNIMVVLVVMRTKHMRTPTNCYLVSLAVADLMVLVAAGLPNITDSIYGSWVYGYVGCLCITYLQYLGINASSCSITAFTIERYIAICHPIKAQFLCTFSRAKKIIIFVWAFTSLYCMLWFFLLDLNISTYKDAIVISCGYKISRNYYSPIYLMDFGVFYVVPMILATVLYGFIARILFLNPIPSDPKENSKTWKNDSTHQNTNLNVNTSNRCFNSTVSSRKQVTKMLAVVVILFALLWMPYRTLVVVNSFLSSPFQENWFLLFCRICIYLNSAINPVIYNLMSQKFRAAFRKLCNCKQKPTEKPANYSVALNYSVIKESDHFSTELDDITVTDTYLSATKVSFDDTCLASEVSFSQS
Method in brief: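 Following an 18 h incubation at 37 °C and a 2 h calcium dye load, TRHR-HEK293 cells were exposed to compound (5 min, room temperature) and challenged with TRH, 1 nM final.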

[16] = molecular target: Thyrotropin-releasing hormone receptor (Homo sapiens) (UniProt P34981); assay: qHTS assay to identify small molecule agonists of the thyrotropin-releasing hormone receptor (TRHR) signaling pathway (AID 1346891; calls by dose curve; note: series mostly up to about 58 µM)
Method in brief: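 TRHR-expressing HEK293 cells were plated 18 h at 37 °C/5% CO2, loaded with calcium dye 2 h at 37 °C, then given compound in DMSO; fluorescence was read kinetically for 3 min at 1 s intervals.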

[17] = molecular target: Nuclear receptor subfamily 1 group I member 2 (Rattus norvegicus) (UniProt Q9R1A7); assay: Rat pregnane X receptor (rPXR) activation by small molecules, qHTS assay (AID 1346983); details: rPXR luciferase reporter cells, One-Glo luminescence, 24 h; active compounds read high; note: nearly all actives have a fitted effect of over 20% in size
Nuclear receptor subfamily 1 group I member 2 (Rattus norvegicus), sequence (Q9R1A7 whole entry, looked up): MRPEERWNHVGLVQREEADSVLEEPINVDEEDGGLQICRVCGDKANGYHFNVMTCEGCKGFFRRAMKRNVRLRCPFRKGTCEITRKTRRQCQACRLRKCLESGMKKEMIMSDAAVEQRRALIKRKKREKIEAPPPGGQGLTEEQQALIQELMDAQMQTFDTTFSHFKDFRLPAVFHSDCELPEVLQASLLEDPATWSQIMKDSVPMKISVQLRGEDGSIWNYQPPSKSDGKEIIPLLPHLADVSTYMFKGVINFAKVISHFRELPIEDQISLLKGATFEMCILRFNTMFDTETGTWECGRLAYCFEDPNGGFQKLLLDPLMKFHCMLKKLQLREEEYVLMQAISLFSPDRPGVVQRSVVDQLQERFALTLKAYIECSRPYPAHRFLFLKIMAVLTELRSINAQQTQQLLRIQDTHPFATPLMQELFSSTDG
Method in brief: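 Cell-based rPXR luciferase reporter assay, 2,000 cells per well, rested 5hr at 37 C before compound addition in DMSO, then 24 hr at 37 C. One-Glo reagent was added and luminescence read after 30 min at room temperature.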

[18] = molecular target: Nuclear receptor subfamily 1 group I member 2 (Homo sapiens) (UniProt O75469); assay: CYP3A4 induction through human pregnane X receptor (PXR) by small molecules, qHTS assay (AID 1346984); note: nearly all actives have a fitted effect of over 40% in size
Method in brief: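 Readings come from a luciferase reporter: DPX-2 cells, which are HepG2 cotransfected with PXR and a CYP3A4-promoter construct, were exposed to test compounds for 24 h at 37C before One-Glo detection.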

[19] = molecular target: Nuclear receptor subfamily 1 group I member 2 (Homo sapiens) (UniProt O75469); assay: Human pregnane X receptor (PXR) activation by small molecules, qHTS assay (AID 1346985); note: nearly all actives have a fitted effect of over 40% in size
Method in brief: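 DPX-2 cells (HepG2 co-transfected with a PXR response element and a CYP3A4-promoter luciferase construct) were seeded at 2,000 per well, rested 5 hr at 37C, then exposed to DMSO-dissolved compounds for 24 hr. Activation was read as luciferase luminescence.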

Structure (SMILES)	Potency [1]	Potency [2]	Potency [3]	Potency [4]	Potency [5]	outcome [6]	Potency [7]	outcome [8]	Potency [9]	outcome [10]	Potency [11]	Potency [12]	Potency [13]	outcome [14]	Potency [15]	outcome [16]	max activation [17]	Potency [18]	Potency [19]
CCCOc1nn(C(=O)NS(=O)(=O)c2ccccc2C(=O)OC)c(=O)n1C	inactive	inactive	inactive	inactive	inactive	inactive	inactive	inactive	inactive	inactive	inactive	inactive	inactive	–	–	–	–	–	–
Oc1ccc2c3c1O[C@H]1[C@@H](O)C=C[C@H]4[C@@H](C2)NCC[C@@]341	inactive	inactive	inactive	–	inactive	–	inactive	inactive	–	inactive	inactive	–	–	inactive	–	–	–	–	–
C=C1CC[C@@]2(O)[C@H]3Cc4ccc(O)c5c4[C@@]2(CCN3CC2CC2)[C@H]1O5	inactive	inactive	2.98 µM (active)	inactive	inactive	–	inactive	inactive	inactive	inactive	inactive	inactive	inactive	inactive	inactive	inactive	0.729%	inactive	inactive
NC1(c2ccccc2)CCCCC1	inactive	–	inactive	inactive	inactive	inactive	–	inactive	inactive	inactive	inactive	inactive	inactive	inactive	inactive	inactive	–	–	–
CCN[C@H](C)Cc1cccc(C(F)(F)F)c1	inactive	inactive	–	–	inactive	–	–	inactive	inactive	inactive	inactive	inactive	inactive	inactive	inactive	inactive	–	–	–
CCN(CCO)CCn1c(Cc2ccccc2)nc2c1c(=O)n(C)c(=O)n2C	inactive	inactive	inactive	inactive	inactive	inactive	–	inactive	inactive	inactive	inactive	inactive	inactive	inactive	inactive	inactive	–	–	–
CCOC(=O)COc1ccc(Cl)cc1Cl	inactive	inactive	inactive	inactive	inactive	–	inactive	–	inactive	inactive	inactive	inactive	inactive	inactive	inactive	inactive	–	–	–
O=C(O)C(Br)(Br)Br	–	inactive	inactive	inactive	inactive	inactive	inactive	inactive	inactive	inactive	inactive	inactive	inactive	inactive	inactive	inactive	–	–	–
O=C(Cl)/C=C/C(=O)Cl	–	–	inactive	–	inactive	inactive	inactive	inactive	inactive	inactive	inactive	inactive	inactive	inactive	–	–	–	–	–
C[C@H](CN1CCOCC1)C(C(=O)N1CCCC1)(c1ccccc1)c1ccccc1	inactive	–	inactive	inactive	inactive	inactive	83.4 µM (active)	inactive	inactive	inactive	inactive	–	inactive	inactive	inactive	inactive	–	–	–
